# Source: PubChem
# Most compounds without a hit are left out; they make up all but 3.9% or so of the library.
# ALR H2O2 inh: inhibitors of human ALR sulfhydryl oxidase, primary screen, biochemical, H2O2 detection, HRP-luminol luminescence, single point. AID 485317, 2010. 290,000 compounds, 3.8% hits. inhibition, % (no concentration beside the values). purified ALR, DTT oxidation;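 active = mean replicate inhibition above about 79%, with every replicate also reaching it, limit read from the data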
# Target sequence (P55789 whole entry, looked up): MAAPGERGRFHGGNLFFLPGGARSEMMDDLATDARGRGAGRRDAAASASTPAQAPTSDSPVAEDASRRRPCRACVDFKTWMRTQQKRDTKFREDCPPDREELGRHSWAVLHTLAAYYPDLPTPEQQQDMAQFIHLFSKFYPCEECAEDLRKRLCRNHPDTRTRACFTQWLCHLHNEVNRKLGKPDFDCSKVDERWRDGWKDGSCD
# N-glyco inh: increase of ERlucT glycosylation luciferase signal, primary screen, N-linked glycosylation inhibitor project, D54 ERlucT cells, luminescence, set 2; 360,000 compounds, 0.23% hits; D54 ERlucT glycosylation luciferase reporter, 24 h; percent of 100 nM tunicamycin response; reporter increase, % at 12.5 µM;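 active = mean luciferase reporter signal, scaled so untreated is 0 and the glycosylation-blocking control 100, at or above a set limit in every replicate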;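 note: luciferase carries N-glycosylation sites so blocking glycosylation raises the light; 0% = median of neutral control wells and 100% = median of 100 nM tunicamycin wells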
# Casp6 inh: human caspase-6 inhibitors, primary screen, biochemical, VEID-R110 fluorescence, single point, set 2; P55212; purified caspase-6, Z-VEID-R110 cleavage fluorescence; inhibition, % at 12.5 µM; 350,000 compounds, 0.53% hits; AID 686996, 2013;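 active = mean inhibition across replicates at least about 35%, with every replicate also reaching that limit, limit read from the data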;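 note: 0% = median of neutral control wells and 100% = no fluorescence left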
# Target sequence (P55212 24-179 limits assumed): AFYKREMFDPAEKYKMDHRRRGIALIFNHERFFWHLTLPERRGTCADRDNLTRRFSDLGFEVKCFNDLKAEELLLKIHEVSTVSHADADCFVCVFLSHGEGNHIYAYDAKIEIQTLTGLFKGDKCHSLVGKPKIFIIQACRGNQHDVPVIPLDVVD
# Target sequence (P55212 194-293 limits assumed): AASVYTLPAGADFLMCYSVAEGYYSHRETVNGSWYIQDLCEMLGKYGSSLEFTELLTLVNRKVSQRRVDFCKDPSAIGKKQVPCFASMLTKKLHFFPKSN
# NSD2 HMT inh: NSD2 histone methyltransferase inhibitors, primary screen, biochemical, AlphaScreen, single concentration, set 2; NSD2 peptide methylation, 120 min; Histone-lysine N-methyltransferase NSD2 (Homo sapiens), O96028; inhibition, % at 12.5 µM; 310,000 compounds, 0.54% hits; in the data active = inhibition above about 50%
# CDK5 p35 inh: inhibitors of human CDK5/p35 kinase, primary screen, biochemical, single concentration; Cyclin-dependent kinase 5 (Homo sapiens) + Cyclin-dependent kinase 5 activator 1 (Homo …; Recombinant CDK5/p35, ADP-Glo luminescence, 60 min; inhibition, % at 10 µM; 330,000 compounds, 0.01% hits; AID 488839, 2010;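 active = highest replicate inhibition of at least 50% and at least 75% of replicates reaching 50%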;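 note: plate controls were DMSO neutral control for no effect and GW8510 at 10 µM for full effect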
# SUMO Mot1 rescue: yeast Mot1-301 growth rescue at high temperature, primary screen, SUMOylation pathway inhibitor project, S. cerevisiae, ATP luminescence, 38.5C | AID 2716, 2010 | growth rescue, % at 18.8 µM | 320,000 compounds, 1% hits | S. cerevisiae Mot1-301 growth rescue; percent above DMSO median, 100 means doubled;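 active = every valid replicate shows activation above 250% relative to neutral control wells; inactive = the rest, any valid replicate at or below 250%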;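 note: OY570 slx delta 5 strain wells were the positive control but not used for scaling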
# * = called active by the depositor; ? = inconclusive; · = no result given.
SMILES,ALR H2O2 inh,N-glyco inh,Casp6 inh,NSD2 HMT inh,CDK5 p35 inh,SUMO Mot1 rescue
CCN(CC)c1ccc(/C=N/n2c(-c3ccccc3Br)n[nH]c2=S)cc1,97.0*,-4.1,3.9,12.7,6.1,-28.4
CN1CCCN(S(=O)(=O)c2ccccc2)c2nc3ccccc3nc21,·,1.3,1.2,-22.4,4.7,·
COc1cc(-c2nc(C(=O)NCC3CCCO3)cc3c2[nH]c2ccccc23)cc(OC)c1OC (stereo unspecified),99.2*,1.2,1.1,·,-2.2,-3.5
O=C1c2cccc([N+](=O)[O-])c2C(=O)N1C1CCCCC1,97.8*,0.6,5.1,·,1.2,9.6
CO[C@@H]1CN(C)C(=O)c2cc(NC(C)=O)ccc2OC[C@@H](C)N(Cc2nccs2)C[C@@H]1C,·,·,-2.7,·,·,·
CCn1cc(C(=O)N[C@H](C)c2ccccc2)c(=O)c2cc(F)c(N3CCN(C)CC3)cc21,1.1,-0.2,·,4.6,0.4,815.4*
O=C(CSCc1ccccc1Br)NC1CC1,97.7*,3.3,·,1.4,-1.0,-2.6
COc1ccc(S(=O)(=O)N/N=C/c2ccc(OCCN3CCOCC3)c(OC)c2)cc1,21.1,0.8,0.3,4.0,0.3,-13.8
CN1[C@@H]2c3ccc(-c4ccccc4)c(=O)n3C[C@H]1[C@H](CO)[C@H]2C(=O)Nc1nccs1,·,·,-1.1,·,·,·
COc1cccc(NC(=S)/C(=C(\[O-])c2ccc([N+](=O)[O-])cc2)[n+]2ccccc2)c1,98.9*,2.6,-0.2,-1.3,-2.8,-15.3
Cc1cccc(-c2ccc([C@@H]3[C@H]4CN(S(=O)(=O)c5cn(C)cn5)CCCCN4[C@H]3CO)cc2)c1,·,·,2.6,·,·,·
Cc1cccn2cc(-c3cccc(S(=O)(=O)N4CCOCC4)c3)nc12,96.4*,2.6,1.8,-0.8,-1.1,-0.9
O=C(C[C@H]1CC[C@@H]2[C@H](COC[C@@H](O)CN2Cc2cccc(C(F)(F)F)c2)O1)NCc1ccncc1,·,·,-1.3,·,·,·
C=CCN1C(=O)C(CC(=O)O)S/C1=N/N=C/c1ccc(N(CC)CC)cc1 (stereo unspecified),99.1*,-1.6,9.6,7.1,-7.0,-12.1
N#Cc1ccccc1CSc1nc2ccc(NC(=O)c3ccccc3C(=O)O)cc2s1,99.1*,-2.1,1.4,2.4,-0.9,142.9
Cc1csc(Nc2ccccc2)[n+]1-c1ccccc1,98.8*,-0.7,-0.6,13.4,1.2,-9.5
Cc1cc(C(=O)Nc2cccc3c2O[C@@H](CN(C)Cc2ccc(Oc4ccccc4)cc2)[C@H](C)CN([C@H](C)CO)C3=O)n(C)n1,·,·,-0.4,·,·,·
CN1C(=O)c2cc(NS(C)(=O)=O)ccc2OC[C@H]2O[C@H](CC(=O)NCc3ccccc3)CC[C@@H]21,·,·,-0.8,·,·,·
Cc1csc(=O)n1CC(=O)Nc1nc2ccccc2s1,12.6,1.5,2.0,-2.3,-0.6,320.6*
Cc1c(Cl)cccc1NC(=O)CSC(N)=O,99.1*,0.7,-0.3,-5.7,2.5,31.1
CC(=O)Nc1cccc(NC(=O)CSc2ccc(-c3ccco3)nn2)c1,?,3.0,5.8,0.4,-1.8,-9.5
O=C1CCCC2=C1C(c1ccco1)Nc1ccc3ccccc3c12 (stereo unspecified),-1.3,1.0,·,13.0,2.5,5.9
CC(=O)NCCc1c(C)n(Cc2ccccc2)c2ccccc12,98.8*,-4.2,2.7,4.8,0.3,-0.4
COc1cccc(C(=O)Nc2ccc3c(c2)C(=O)N(C)C[C@@H](OC)[C@H](C)CN[C@H](C)CO3)c1,·,·,3.9,·,·,·
O=C(CNS(=O)(=O)c1ccccc1F)Nc1ccc(N2CCOCC2)cc1,94.4*,1.6,·,-0.5,-0.9,20.6
SMILES,ALR H2O2 inh,N-glyco inh,Casp6 inh,NSD2 HMT inh,CDK5 p35 inh,SUMO Mot1 rescue
Cc1ccc(C)c(SCC(=O)N(C)CC(=O)Nc2ccc(N3CCOCC3)cc2)c1,98.3*,-0.5,3.3,2.7,0.5,-9.2
c1ccc2c(Nc3ccc4c(c3)OCCO4)c3c(nc2c1)CCCC3,90.1*,0.9,4.5,10.3,-3.6,3.4
C[C@H](NC(=O)[C@H]1[C@H](CO)[C@H]2Cn3c(cccc3=O)[C@@H]1N2C(=O)C1CC1)c1ccccc1,·,·,3.8,·,·,·
COc1ccc(C(=O)NC(=S)NNC(=O)Cc2cccs2)cc1,98.9*,3.3,·,-1.0,1.2,205.8
O=C(Oc1ccc(/C=N/O)cc1)c1ccccc1,89.1*,0.9,·,-1.1,1.9,-13.6
O=C(C[C@H]1C[C@@H]2c3cc(NC(=O)Cc4ccncc4)ccc3O[C@@H]2[C@H](CO)O1)NCc1cccnc1,·,·,-4.8,·,·,·
O=C(CSc1nc(NS(=O)(=O)c2ccccc2)cc(=O)[nH]1)Nc1cccc(C(F)(F)F)c1,·,2.1,1.2,-1.8,-3.1,·
CC(=O)N1CCC(Nc2ccc(C)cc2)CC1,98.4*,2.8,-1.1,·,0.8,-15.4
Cc1ccc(C(=O)N2CCN(c3ccccc3O)CC2)cc1S(=O)(=O)N1CCCCC1,97.6*,-0.7,2.0,-2.1,-6.1,-9.6
Cc1cc(N/N=C/c2ccc(O)cc2)c2cccc(C)c2n1,99.5*,24.7,0.0,-0.3,3.8,-5.4
CCOC(=O)CCC(=O)c1c(C)oc2ccc(OC)cc12,-12.0,-1.3,·,0.3,0.4,-18.4
Cn1c(N)c(C(=O)Nc2ccccc2F)sc1=S,99.2*,2.8,-1.7,-0.5,-2.6,-3.8
CCC(=O)Nc1nnc(C(C)(C)C)s1,98.2*,1.1,·,0.8,-6.6,-14.2
C[C@H](CO)N1C[C@H](C)[C@H](CN(C)Cc2ccc(C(F)(F)F)cc2)Oc2ccc(NS(=O)(=O)c3cccs3)cc2CC1=O,·,·,0.1,·,·,·
O=C(NCc1ccc2c(c1)OCO2)c1ccc2c(c1)C(=O)N(Cc1cccnc1)C2=O,-3.8,-0.1,·,-0.1,-0.4,-10.4
COc1ccc(C(c2c(NC(=O)c3ccco3)sc(C)c2C)N2CCOCC2)cc1 (stereo unspecified),·,-7.4,55.4*,-4.3,0.0,·
CSc1ccccc1NC(=O)CSCc1ccccc1Br,-13.2,-3.1,·,-3.5,-5.7,19.1
CCCC#Cc1cnc2c(c1)C(=O)N([C@@H](C)CO)C[C@H](C)[C@@H](CN(C)C(=O)Cc1cccnc1)O2,·,·,3.1,·,·,·
Cc1ccc(O)c(CCc2ccc(O)cc2)n1,94.1*,-0.8,-3.8,0.7,0.6,23.5
